Test results as given in the supplement of paper PMC11732987, “Enantioselective OTUD7B fragment discovery through chemoproteomics screening and high-throughput optimisation” (Communications Chemistry, 2025).

Key:
Experiment in all cases: log2 ratio of Biotin-Ahx-Ub-VS probe labelling (fragment/DMSO); higher = less target engagement (more negative = stronger competition), active = hit call of the paper (q ≤ 0.05, log2 ratio ≤ -1)
Details in all cases: compound concentration: 200 uM; treatment time: 3 h
[1] = target: T1, OTUD6B (UniProt Q8N6M0)
T1 sequence (whole entry): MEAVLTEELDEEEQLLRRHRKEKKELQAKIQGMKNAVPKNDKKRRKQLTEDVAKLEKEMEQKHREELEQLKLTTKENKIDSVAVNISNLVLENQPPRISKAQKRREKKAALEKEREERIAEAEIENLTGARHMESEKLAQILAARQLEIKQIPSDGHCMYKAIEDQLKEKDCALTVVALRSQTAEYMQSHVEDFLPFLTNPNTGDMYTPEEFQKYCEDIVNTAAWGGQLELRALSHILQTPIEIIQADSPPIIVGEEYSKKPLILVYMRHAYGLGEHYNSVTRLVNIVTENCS
Outline: (§1)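 Fragment (200 µM) or vehicle was incubated for 3 h with triplicate HEK293T lysate samples of 495 µg, which were then treated with Biotin-Ahx-Ub-VS at 0.5 µM final for 1 h. Labelled DUBs were enriched on NeutrAvidin, digested with LysC and trypsin, and analysed by diaPASEF LC-MS/MS. Values are average log2 fragment/vehicle ratios from an unpaired t-test on global-median-normalised Spectronaut label-free quantities, using proteins with ≥2 unique peptides.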

[2] = target: T2, OTUD7B (UniProt Q6GQQ9)
T2 sequence (whole entry): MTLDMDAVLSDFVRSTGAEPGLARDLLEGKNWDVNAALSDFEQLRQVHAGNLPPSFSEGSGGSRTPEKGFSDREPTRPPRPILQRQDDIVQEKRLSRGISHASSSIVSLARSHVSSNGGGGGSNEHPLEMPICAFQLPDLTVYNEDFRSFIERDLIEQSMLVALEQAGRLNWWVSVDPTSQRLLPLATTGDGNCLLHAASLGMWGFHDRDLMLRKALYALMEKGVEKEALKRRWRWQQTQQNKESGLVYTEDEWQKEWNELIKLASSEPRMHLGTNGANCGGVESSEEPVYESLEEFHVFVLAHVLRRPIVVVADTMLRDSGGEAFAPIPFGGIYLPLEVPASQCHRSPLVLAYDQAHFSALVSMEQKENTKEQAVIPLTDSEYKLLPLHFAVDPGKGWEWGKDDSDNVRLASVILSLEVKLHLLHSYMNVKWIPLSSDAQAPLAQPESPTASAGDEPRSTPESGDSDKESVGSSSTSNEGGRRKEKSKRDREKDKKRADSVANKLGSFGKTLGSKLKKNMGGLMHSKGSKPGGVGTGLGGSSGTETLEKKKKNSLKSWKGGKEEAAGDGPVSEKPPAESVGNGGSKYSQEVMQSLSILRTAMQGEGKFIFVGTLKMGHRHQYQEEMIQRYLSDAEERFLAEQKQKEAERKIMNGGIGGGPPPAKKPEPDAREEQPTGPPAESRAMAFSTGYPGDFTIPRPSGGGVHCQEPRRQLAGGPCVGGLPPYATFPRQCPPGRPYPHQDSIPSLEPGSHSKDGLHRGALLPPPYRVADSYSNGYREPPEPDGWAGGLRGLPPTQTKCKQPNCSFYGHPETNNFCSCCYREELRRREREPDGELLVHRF
Outline: as §1

[3] = target: PRPF8 (UniProt Q6P2Q9)
Outline: as §1

[4] = target: T3, PSMD7 (UniProt P51665)
T3 sequence (whole entry): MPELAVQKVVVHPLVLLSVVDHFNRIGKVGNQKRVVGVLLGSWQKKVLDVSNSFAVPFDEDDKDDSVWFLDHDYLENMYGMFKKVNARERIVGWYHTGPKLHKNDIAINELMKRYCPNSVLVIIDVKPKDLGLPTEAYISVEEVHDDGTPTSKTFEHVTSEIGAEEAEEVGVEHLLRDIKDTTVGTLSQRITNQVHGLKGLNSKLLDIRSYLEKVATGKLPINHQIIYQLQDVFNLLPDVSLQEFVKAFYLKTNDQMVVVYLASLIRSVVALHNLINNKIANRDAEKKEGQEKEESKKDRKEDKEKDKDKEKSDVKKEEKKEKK
Outline: as §1

[5] = target: UCHL1 (UniProt P09936)
Outline: as §1

[6] = target: T4, UCHL3 (UniProt P15374)
T4 sequence (whole entry): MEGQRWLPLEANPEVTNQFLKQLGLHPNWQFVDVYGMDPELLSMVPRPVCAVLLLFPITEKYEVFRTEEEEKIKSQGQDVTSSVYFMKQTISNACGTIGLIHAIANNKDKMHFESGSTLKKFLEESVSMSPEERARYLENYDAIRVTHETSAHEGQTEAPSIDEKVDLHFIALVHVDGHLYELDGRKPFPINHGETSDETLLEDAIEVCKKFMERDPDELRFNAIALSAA
Outline: as §1

[7] = target: T5, UCHL5 (UniProt Q9Y5K5)
T5 sequence (whole entry): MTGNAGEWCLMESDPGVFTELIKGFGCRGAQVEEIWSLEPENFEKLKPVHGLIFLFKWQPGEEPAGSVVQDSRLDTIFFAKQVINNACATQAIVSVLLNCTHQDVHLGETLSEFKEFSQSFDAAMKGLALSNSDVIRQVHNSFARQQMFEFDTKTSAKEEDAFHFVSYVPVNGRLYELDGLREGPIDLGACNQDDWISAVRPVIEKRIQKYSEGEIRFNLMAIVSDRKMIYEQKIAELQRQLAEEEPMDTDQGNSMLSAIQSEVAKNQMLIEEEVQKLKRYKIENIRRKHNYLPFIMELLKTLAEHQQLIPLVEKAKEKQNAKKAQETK
Outline: as §1

[8] = target: USP10 (UniProt Q14694)
Outline: as §1

[9] = target: T6, USP15 (UniProt Q9Y4E8)
T6 sequence (whole entry): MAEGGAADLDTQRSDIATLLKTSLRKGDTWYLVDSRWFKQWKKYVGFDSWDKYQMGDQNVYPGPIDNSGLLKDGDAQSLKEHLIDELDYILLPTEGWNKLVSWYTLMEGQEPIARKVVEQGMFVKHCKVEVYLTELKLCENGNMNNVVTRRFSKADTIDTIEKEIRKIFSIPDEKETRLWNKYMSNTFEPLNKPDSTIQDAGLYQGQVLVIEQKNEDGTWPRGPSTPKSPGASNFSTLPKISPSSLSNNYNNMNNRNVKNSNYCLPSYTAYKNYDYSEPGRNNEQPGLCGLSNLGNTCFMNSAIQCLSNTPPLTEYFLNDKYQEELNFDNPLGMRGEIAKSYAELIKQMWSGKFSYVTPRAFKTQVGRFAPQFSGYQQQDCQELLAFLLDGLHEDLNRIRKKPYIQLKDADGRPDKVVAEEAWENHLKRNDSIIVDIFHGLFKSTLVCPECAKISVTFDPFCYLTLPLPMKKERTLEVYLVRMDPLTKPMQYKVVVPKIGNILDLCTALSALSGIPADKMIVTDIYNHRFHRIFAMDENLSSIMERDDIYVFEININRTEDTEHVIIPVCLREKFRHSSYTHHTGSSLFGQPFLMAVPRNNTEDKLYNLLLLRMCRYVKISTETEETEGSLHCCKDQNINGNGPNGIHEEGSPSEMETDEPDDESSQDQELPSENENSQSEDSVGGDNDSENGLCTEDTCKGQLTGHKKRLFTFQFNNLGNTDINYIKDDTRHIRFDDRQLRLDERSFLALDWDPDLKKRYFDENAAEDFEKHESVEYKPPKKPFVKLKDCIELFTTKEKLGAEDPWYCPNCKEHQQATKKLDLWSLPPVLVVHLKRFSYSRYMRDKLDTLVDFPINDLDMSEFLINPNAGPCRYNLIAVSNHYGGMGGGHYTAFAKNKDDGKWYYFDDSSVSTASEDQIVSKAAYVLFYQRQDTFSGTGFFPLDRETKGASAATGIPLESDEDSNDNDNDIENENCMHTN
Outline: as §1

[10] = target: USP16 (UniProt Q9Y5T5)
Outline: as §1

Measured: log2 ratio of Biotin-Ahx-Ub-VS probe labelling

Chain of USP16 (Q9Y5T5 whole entry, looked up): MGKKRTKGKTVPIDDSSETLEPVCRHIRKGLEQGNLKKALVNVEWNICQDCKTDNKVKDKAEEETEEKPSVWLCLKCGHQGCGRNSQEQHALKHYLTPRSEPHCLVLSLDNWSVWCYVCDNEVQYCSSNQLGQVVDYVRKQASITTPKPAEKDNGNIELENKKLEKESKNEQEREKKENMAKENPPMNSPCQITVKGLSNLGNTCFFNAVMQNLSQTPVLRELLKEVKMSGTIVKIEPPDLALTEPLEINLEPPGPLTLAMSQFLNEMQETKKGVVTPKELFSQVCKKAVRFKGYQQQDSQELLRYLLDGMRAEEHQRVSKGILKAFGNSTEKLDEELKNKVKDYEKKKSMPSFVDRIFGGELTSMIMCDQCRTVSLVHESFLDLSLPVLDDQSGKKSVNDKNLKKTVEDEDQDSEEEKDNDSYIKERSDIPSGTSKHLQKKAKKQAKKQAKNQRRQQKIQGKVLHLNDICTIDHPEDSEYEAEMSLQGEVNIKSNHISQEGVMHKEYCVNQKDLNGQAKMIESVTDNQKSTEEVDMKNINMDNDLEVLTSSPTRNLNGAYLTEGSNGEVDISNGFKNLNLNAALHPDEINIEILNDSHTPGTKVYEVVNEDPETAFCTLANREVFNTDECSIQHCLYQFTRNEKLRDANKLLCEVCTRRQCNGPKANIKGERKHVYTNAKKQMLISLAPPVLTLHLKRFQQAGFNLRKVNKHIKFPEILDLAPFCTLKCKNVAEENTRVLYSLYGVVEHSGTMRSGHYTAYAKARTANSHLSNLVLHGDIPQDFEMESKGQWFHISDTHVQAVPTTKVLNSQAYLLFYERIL
Chain of USP10 (Q14694 whole entry): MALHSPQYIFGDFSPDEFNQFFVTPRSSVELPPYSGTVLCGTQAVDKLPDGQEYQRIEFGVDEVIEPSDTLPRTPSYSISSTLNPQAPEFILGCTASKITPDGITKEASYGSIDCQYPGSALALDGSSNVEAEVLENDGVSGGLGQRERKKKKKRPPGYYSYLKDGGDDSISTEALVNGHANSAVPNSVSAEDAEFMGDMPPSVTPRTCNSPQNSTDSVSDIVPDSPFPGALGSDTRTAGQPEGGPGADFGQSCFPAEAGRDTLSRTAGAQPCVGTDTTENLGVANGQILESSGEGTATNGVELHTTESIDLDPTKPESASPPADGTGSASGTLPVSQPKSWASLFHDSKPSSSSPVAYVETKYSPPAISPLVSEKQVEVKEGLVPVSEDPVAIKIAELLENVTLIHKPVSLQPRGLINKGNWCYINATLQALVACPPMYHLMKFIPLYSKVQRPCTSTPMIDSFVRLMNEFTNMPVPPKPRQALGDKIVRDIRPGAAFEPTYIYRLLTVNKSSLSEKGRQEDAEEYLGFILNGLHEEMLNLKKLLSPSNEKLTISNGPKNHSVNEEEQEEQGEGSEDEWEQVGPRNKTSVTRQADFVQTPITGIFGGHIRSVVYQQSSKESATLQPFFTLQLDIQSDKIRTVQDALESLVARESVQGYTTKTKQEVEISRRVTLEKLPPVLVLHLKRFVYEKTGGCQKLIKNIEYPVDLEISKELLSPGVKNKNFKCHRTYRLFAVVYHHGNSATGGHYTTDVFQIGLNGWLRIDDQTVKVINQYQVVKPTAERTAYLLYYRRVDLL
Chain of UCHL1 (P09936 whole entry, looked up): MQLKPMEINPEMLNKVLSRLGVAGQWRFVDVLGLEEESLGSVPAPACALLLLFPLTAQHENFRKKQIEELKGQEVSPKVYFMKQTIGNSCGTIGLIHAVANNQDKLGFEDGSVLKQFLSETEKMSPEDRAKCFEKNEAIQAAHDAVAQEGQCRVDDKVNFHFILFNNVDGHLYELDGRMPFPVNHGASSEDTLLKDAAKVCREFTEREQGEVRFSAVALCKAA

Cc1ccc(C)c(NC(=O)CCl)c1
inactive: [1] -0.56 | [2] -0.844 | [3] -0.000105 | [4] -0.209 | [6] -0.416 | [7] -0.568 | [8] -0.39 | [9] -0.203 | [10] -0.0434
active: [5] -1.17
